# Rows were chosen to be rich in hits. Some 3.2% of all compounds tested hit in one or more screens of this group.
# PG9 Ab binder – PG9 antibody binding by small molecule | hit rate 0.43% among 360,000 | TR-FRET gp120-PG9 antibody binding | inhibition, % at 6.7 µM; in the data active means inhibition above about 8.5%
# MsrA inh – inhibitors of bovine MsrA; purified bovine MsrA, absorbance read-out; inhibition, % at 15.5 µM; hit rate 0.75% among 360,000; AID 651718; in the data active means inhibition above about 4.5%;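 further: 0% = vehicle wells with enzyme and 100% = reference inhibitor wells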
# MsrA act – bovine methionine sulfoxide reductase A activation; hit rate 0.3% among 360,000; activation, % at 10.6 µM; purified bovine MsrA, absorbance read-out; AID 602163; in the data active means activation above about 7.5%;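 further: 0% = vehicle and 100% = reference activator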
# rCAG RNA binder – binds r(CAG) RNA repeats. r(CAG) RNA repeat, TO-PRO-1 dye displacement fluorescence. inhibition, % at 3 µM. hit rate 1.3% among 370,000. AID 651821;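 active means inhibition above the plate cutoff, the mean of all test compounds on that plate plus 3 SD, cut at about 35% in these data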;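 further: 0% = DMSO alone and 100% = 100 µM mitoxantrone as full dye displacement; higher means more dye released from RNA so lower well fluorescence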
# HGIII-sPLA2 inh – Blocks human group III sPLA2 activity. Q9NZ20. QFRET BODIPY PC-A2 liposome hydrolysis, fluorescence. inhibition, % at 12.2 µM. hit rate 0.56% among 370,000. AID 743126;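 active means inhibition above mean plus 3 SD of compounds lying within the high and low control bounds, cut at about 19% in these data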;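 further: 0% = median of test compound wells and 100% = no enzyme DMSO wells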
# Target sequence (Q9NZ20 whole entry, looked up): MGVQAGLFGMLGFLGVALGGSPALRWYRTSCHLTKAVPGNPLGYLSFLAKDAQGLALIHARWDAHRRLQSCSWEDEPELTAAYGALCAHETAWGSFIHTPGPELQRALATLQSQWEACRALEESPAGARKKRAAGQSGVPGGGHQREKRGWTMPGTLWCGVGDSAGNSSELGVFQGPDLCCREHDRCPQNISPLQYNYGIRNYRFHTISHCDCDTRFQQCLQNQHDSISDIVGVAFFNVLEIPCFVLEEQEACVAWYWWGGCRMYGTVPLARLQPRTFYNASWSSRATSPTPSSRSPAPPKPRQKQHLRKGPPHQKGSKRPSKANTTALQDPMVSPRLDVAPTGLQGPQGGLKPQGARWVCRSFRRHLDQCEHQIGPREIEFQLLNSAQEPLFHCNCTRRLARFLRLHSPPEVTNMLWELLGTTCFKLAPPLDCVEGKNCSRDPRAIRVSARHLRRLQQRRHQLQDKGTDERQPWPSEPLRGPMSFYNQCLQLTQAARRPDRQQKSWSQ
# Active calls of the source: *; . = not tested or not shown.
SMILES,PG9 Ab binder,MsrA inh,MsrA act,rCAG RNA binder,HGIII-sPLA2 inh
COC(=O)CSc1nc(N2CCCCC2)c2c(c1C#N)CCCC2,-1,0,-7,1,-1
CCOc1ccccc1NC(=O)CSc1nc(N)c(C#N)cc1C#N,66*,1,-3,4,5
Cc1ccc(S(=O)(=O)Nc2ccc(O)c(S(=O)(=O)c3ccc(C)cc3)c2)cc1,-3,0,-3,14,-21
CCc1nnc(NS(=O)(=O)c2ccc(NC(=O)c3ccccc3)cc2)s1,-1,-1,-4,9,-23
COc1ccc(/C=N/NC(=S)NC2CCS(=O)(=O)C2)cc1OC (centres undefined),-2,6.0*,-6,-4,2
COC(=O)[C@]12C[C@H](CC(=O)NCCCCc3ccccc3)C(=O)N(Cc3ccc(Cl)cc3Cl)C1=C[C@H](C(C)(C)C)O[C@@H]2C,.,.,.,3,0
O=C(O)c1ccc(COc2ccc3ccccc3c2/C=C2/NC(=O)N(c3ccccc3)C2=O)cc1,-1,1,0,74*,-38
Oc1ccccc1C=NN1CCN(Cc2ccccc2)CC1,.,.,.,-1,-5
CN(C)/C=N/c1ncc(C(=O)c2ccc3ccccc3c2)s1,1,4.6*,-6,1,-5
CCc1nnc(NC(=O)CSc2nc(C3CCCCC3)nc3ccccc23)s1,16*,1,3,-5,9
CCOC(=O)C1Nc2ccccc2C2C(O)C(O)CC12 (centres undefined),-2,-1,2,43*,4
CN(/N=C/c1ccc2c(c1)OCO2)c1nc(N2CCOCC2)nc(N2CCOCC2)n1,-1,1,-14,-6,-2
CC1CCCN(c2nc3nonc3nc2N2CCCC(C)C2)C1 (centres undefined),0,4.6*,1,1,-3
Cc1ccc(/C=N/NS(=O)(=O)c2ccc([N+](=O)[O-])cc2)o1,0,1,-9,-1,11
COc1ccccc1Cn1c(=S)[nH]c2ccc(Br)cc2c1=O,-3,1,-3,8,5
COc1cc(NC(=O)c2ccccc2)c(OC)cc1NC(=O)CSc1[nH]c(=O)cc(C)c1C#N,-2,0,-2,8,-6
Cn1cccc1/C=C(/C#N)c1ccc(F)cc1,0,5.6*,-5,-2,-1
COC(=O)[C@]12CCCCC=C1N(Cc1ccc(OC)cc1)C(=O)[C@@H]2CC(=O)N1CCCC1,.,.,.,0,5
FC(F)(F)c1cc(Cl)c2nc(-c3cccc(Cl)c3)c(Cc3cccc(Cl)c3)n2c1,-35,-1,-3,7,-4
Cc1cccc(NC(=S)N=Nc2c(O)[nH]c3ccccc23)c1,0,1,-4,30,20*
O=C(NC(=S)Nc1cc(C(F)(F)F)ccc1Cl)c1ccccc1,0,0,1,1,10
O=C(CCN1CCC2CCC(C2)C1)c1ccccc1 (centres undefined),2,-1,-4,4,4
COC(=O)c1c(-c2ccco2)csc1NC(=O)C1CC=CCC1C(=O)O (centres undefined),9.7*,2,-8,23,0
COC(=O)C1CN(Cc2cn(Cc3ccc(F)cc3)nn2)CCS(=O)(=O)N1Cc1ccc(OC)cc1 (centres undefined),.,.,.,-1,2
CCCn1nc(NS(=O)(=O)c2cccc3nonc23)c2cc3cc(C)ccc3nc21,-4,-1,-13,23,-3
SMILES,PG9 Ab binder,MsrA inh,MsrA act,rCAG RNA binder,HGIII-sPLA2 inh
Cc1nc(-c2ccc([N+](=O)[O-])cc2)sc1C(=O)O,1,4.6*,-16,1,2
CN(C)c1ccc(C(=O)NC2CCCCN(Cc3cccc(Cl)c3)C2=O)cc1 (centres undefined),.,.,.,0,-9
O=C(CCn1nnc2ccccc21)Nc1nnc(COc2ccccc2F)s1,2,1,2,0,-21
O=C(O)c1ccc(C=Nn2c(-c3ccc(F)cc3)n[nH]c2=S)cc1,.,.,.,3,6
COc1ccc(CNC(=O)c2cc(-c3ccco3)on2)cc1,0,1,22*,5,4
CCCn1c(/C=N/Nc2nc3ccccc3[nH]2)nc2ccccc21,1,2,4,5,31*
CC(C)c1ccc(-c2nnc(SCC(=O)NC3CC3)n2C)cc1,0,0,-3,-6,13
CCCOc1ccc(/C(O)=C2\C(=O)C(=O)N(CCCOC)C23C(=O)N(C)c2ccccc23)cc1 (centres undefined),11*,2,2,8,-3
CCOC(=O)Nc1ccc2c(COC(=O)C(NS(=O)(=O)c3ccc(Cl)cc3)C(C)O)cc(=O)oc2c1 (centres undefined),0,4.6*,-3,6,-16
COc1ccc(O)c(/C=N/NC(=S)NCCc2ccccc2)c1,1,0,-8,15,18
CCOC(=O)CCCCC(=O)c1[nH]c(=O)[nH]c1CSc1nc(-c2ccccc2)c(C#N)c(=O)[nH]1,-2,0,-12,56*,-9
Cc1ccsc1/C=C(\C(=O)c1ccc(OC(C)C)cc1)c1nc2ccccc2o1,1,4.6*,-13,5,1
Cc1ccc(Cn2cc(CN3[C@H](C)COc4cc(Br)ccc4S3(=O)=O)nn2)cc1,.,.,.,-1,-7
C/C(=N\NC(=O)c1ccc(Br)cc1)C1C(=O)c2ccccc2C1=O,0,1,-2,48*,0
Nc1c(C(=O)Nc2ccccc2)sc2nc(-c3ccco3)ccc12,4,2,0,35*,13
CC1Cc2cc(/C=C3/SC(N4CCC(C(N)=O)CC4)=NC3=O)ccc2O1 (centres undefined),-5,4.6*,-3,2,-3
O=C(Nc1cccnc1)c1ccc([N+](=O)[O-])s1,-2,2,13*,3,-1
COc1cc(/C=N/N=C2/NC(=O)C(Cc3ccccc3)S2)ccc1O (centres undefined),0,4,-1,15,-23
CCOc1cc(NC(=S)NCc2ccco2)c(OCC)cc1NC(C)=O,0,0,1,-1,12
COc1cccc(/C=N/Nc2nc3ccccc3[nH]2)c1OC,-5,3,-4,-3,6
Cc1ccc(C(=O)Nc2nnc(S(=O)(=O)Nc3ccccc3C)s2)cc1C,0,2,-8,45*,-25
FC(F)(F)c1cc(Cl)c2nc(-c3ccccc3)c(Cc3cccc(Cl)c3)n2c1,-3,-1,-1,41*,-5
COC(=O)C1CN(Cc2ccc(OC)cc2)CCS(=O)(=O)N1Cc1cn(CCOC(C)=O)nn1 (centres undefined),.,.,.,2,8
O=C(NC1CCCC1)C1(C(=O)C2CC2)CC(c2ccccc2C(F)(F)F)=NO1 (centres undefined),.,.,.,-1,12
COCCNC(=O)C1=NOC(Cn2cc(C#N)c(=O)n(C)c2=O)C1 (centres undefined),-3,0,-10,-2,0
Cc1cc(NC(=O)CSc2nc3[nH]c(=O)cc(O)c3s2)ccc1Br,0,0,-5,24,3
Cc1cc(F)ccc1S(=O)(=O)Nc1ncnc2sc3c(c12)CCC3,1,1,-1,33,-21
O=C(C=Cc1ccccc1)c1cc(Br)ccc1O,1,0,-3,1,-19

# High-throughput results: PubChem BioAssay, The Scripps Research Institute Molecular Screening Center
